Source: PubChem (National Center for Advancing Translational Sciences (NCATS))
The full list was thinned out, with hits kept by preference.
Pf Dd2 growth = qHTS Primary assay for Inhibitors of Plasmodium falciparum Dd2 growth in vitro; P. falciparum Dd2 growth, SYBR Green, 72 h; Potency, µM (top dose mostly 28.9 µM), for inactives: at the top dose activity, negative = inhibition, actives largely listed as inhibitors; actives 4.3% (n = 120,000); active means well fitted inhibition curve with a large enough effect;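 further: plate controls were DMSO vehicle for no effect and reference drug for full effect; nearly all actives have a fitted effect of over 65% in size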
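Infected erythrocytes (Dd2, 0.3% parasitemia, 2.5% hematocrit final) are added to compound in RPMI-1640/Albumax II medium, grown 72 h at 37C in low oxygen, then lysed with saponin/Triton-X containing SYBR Green and read by fluorescence.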
Numbers without * were called inactive; i = inactive; [ ] = dose if it differs, or a comment. Potency means the concentration at half of the fitted maximal effect.

SMILES	Pf Dd2 growth
CCN1c2cc(C(=O)Nc3ccc(OC)c(Cl)c3)ccc2C(=O)N2CCCCC21 (stereo not given)	i
O=C(Cn1cccc1-c1nc(-c2ccc3c(c2)OCO3)no1)NCc1ccc(Cl)cc1	5%
COC(=O)[C@@H]1Cc2c([nH]c3ccccc23)[C@H]2C[C@@H](NCc3cccnc3)C[C@@H](c3ccccc3)N21	-23%
C=CCN1CCN(C(=O)C2CCCN(Cc3ccncc3)CCC(=O)NCC2)CC1 (stereo not given)	21%
CN1CC(=O)N(C2CCC2)Cc2c(NCc3cccs3)ncnc21	i
COc1cccc(CN2CCCC3(C2)NC(=O)c2ccccc2O3)c1 (stereo not given)	16µM*
CC(=O)N(C)Cc1cccc(C(F)(F)F)c1	-6%[44.1 µM]
CCc1nc(-c2nnn3c2COC(c2ccc(OC)cc2)C3)no1 (stereo not given)	i
Cc1ccc(NC(=O)CN2C(=O)NC3(CCCCC3)C2=O)c(C)c1	3%
CCCCc1ccc(C(=O)Nc2ccc3nc(N4CCN(CC)CC4)cc(C)c3c2)cc1	4.5µM*
COc1cc(OC)c(NC(=O)c2ccc3nc(C(C)C)oc3c2)cc1Cl	-12%
COc1ccc(CN2CCc3nc(N4CCN(c5ccc(F)cc5)CC4)ncc3C2)c(OC)c1OC	11µM*
CC(=O)c1cccc(N2C(=O)[C@@H]3C[C@@H](NC(=O)c4ccncc4)CCN3C2=O)c1	i
Cc1onc(-c2cnn(C)c2NCCc2ccccc2)c1C(=O)NCc1ccoc1	-21%[44.1 µM]
O=C(NC1C[C@H]2CC[C@@H](C1)N2C(=O)CCCc1ccccc1)c1ccc(F)cc1 (stereo not given in full)	8.9µM*
COCC1CN(C2CCC2)CC12CCN(C(=O)c1ccccn1)CC2 (stereo not given)	11%
COc1cc(C(CC(=O)Nc2cccc(C(C)=O)c2)N2Cc3ccccc3C2=O)cc(OC)c1OC (stereo not given)	10µM*
CNc1nccc(N2CCC(CC(=O)NCCN3CCOCC3)CC2)n1	8%
O=C1NC2(CCNCC2)C(=O)N1CCCc1cccnc1	-3%
CCOc1ccccc1CN1CCCCCCNC(=O)CC1	i
O=C(c1ccccc1OCC1CCCNC1)N1CCCCC1 (stereo not given)	-6%
Cc1nnsc1C(=O)N[C@H]1CCN(C(=O)COCC(=O)O)[C@H](C(=O)N[C@H](Cc2ccccc2)C(N)=O)C1	-4%
OC1(CNCCc2nc(-c3cccnc3)n[nH]2)CNCCOC1 (stereo not given)	-18%
NC1(Cc2cc(CN3CCN(c4ccccc4)CC3)on2)COC1	21%[44.1 µM]
CCNC(=O)N1CCC(Oc2ccccc2-c2nc(-c3cnccn3)no2)C1 (stereo not given)	-20%
SMILES	Pf Dd2 growth
CN1C[C@@H](NC(=O)c2ccc(F)cc2)C[C@H]1c1nc(-c2cncnc2)no1	i
Cc1cnc(C(=O)N2CCCN(S(=O)(=O)c3ccccc3)CCC(=O)NCC2)cn1	19%
CCN1CCC(CCNC(=O)C2N(C(C)C)C(=O)C23CCCCC3)CC1 (stereo not given)	16%
COc1cccc(C(=O)N2CCC(C(NC(=O)c3ccc(F)cc3)C(=O)NCC(C)C)CC2)c1 (stereo not given)	i
Cc1ccc(Nc2c(-c3cccc(Cl)c3)nc3cccc(C)n23)cc1	i
CC(=O)N1Cc2ccccc2CC2(CCCN(Cc3ccc(O)cc3)C2)C1 (stereo not given)	-20%
Cc1cccc(C(=O)N2CCC(c3n[nH]c(=O)n3-c3ccccc3)CC2)c1	-27%
O=C(Nc1nccs1)c1ccc2c(c1)OCCN(CCC(F)(F)F)C2	-7%[44.1 µM]
COCc1ccc(CN[C@H]2C[C@@H](Cc3cc(CN4CCCCC4)on3)C2(C)C)o1	11µM*
CCOC(=O)c1ccc(N2C(=O)c3[nH]nc(-c4ccccc4)c3C2c2ccc(CC)cc2)cc1 (stereo not given)	10µM*
COc1cccc(CN2CC(C(=O)NCc3cc4ccccc4[nH]3)CCC2=O)c1 (stereo not given)	2%
COc1cccc(CNC2(Cc3cc(-c4ccc(F)cc4)on3)COC2)c1	i
Cc1ccc(-c2nc(C(=O)N3CCN(Cc4ccc5c(c4)OCO5)CC3)no2)cc1	11µM*
COC(=O)N1CCn2c(nnc2-c2ccccc2)C1	-14%[44.1 µM]
CCOc1cc(=O)n2c(c1C(=O)Nc1ccc(C)cc1)CCCC2	-6%
O=C(C1CCCC1)N1CCc2onc(-c3ccc(C(F)(F)F)cc3)c2C1	-8%
COc1ccccc1/C=C/CN1CCNC(=O)C1CC(=O)NCc1ccon1 (stereo not given)	9%
CCn1ccc(C(=O)N2CCC3(CC2)CC(OCC2CC2)CCO3)n1 (stereo not given)	24%
Cn1ccnc1CN1C[C@H]2CN(C(=O)NCc3ccccc3)CCN2C1=O	27%[44.1 µM]
O=C1NC(=NC2CCCCC2)C2(CCCN(Cc3ccc(F)cc3)C2)N1c1cc(F)cc(F)c1 (stereo not given)	7.9µM*
CSCCC(NS(=O)(=O)c1ccc2c(c1)oc(=O)n2C)C(=O)N1CCN(c2cc(C)ccc2C)CC1 (stereo not given)	-21%
CCC1c2nccn2CCCN1C(=O)c1ccc2ncccc2c1 (stereo not given)	11%
O=C(NCc1ccccc1)c1ccc2oc(=O)n(Cc3ccccc3)c2c1	0%
Cc1cn2nc(C(=O)NCc3ccccn3)cc2c(N2CCCC2)n1	-8%
COCC1CN(C)CC12CCN(S(=O)(=O)c1cccs1)CC2 (stereo not given)	3.5µM*
